The source of these data is PubChem BioAssay (Tox21).

Several values for one entry are separate records, joined by “and”; a condition that tells them apart may be missing. Identical values can stand only once. Records with an inconclusive call do not appear. Activity calls are given as the source filed them. Unless noted, calls follow the shape of the dose curve; as a rule, active = well fitted curve in the direction sought with a large enough effect in the repeat runs; inconclusive = weak or mixed curves; inactive = no such curve, though single readings can be large; an effect the other way counts as inactive or inconclusive.

The nature of test [1]: qHTS assay to identify small molecule antagonists of the glucocorticoid receptor (GR) signaling pathway - cell viability counter screen (AID 720693). Also: nearly all actives have a fitted effect of over 55% in size. Also: potency is read from the fitted curve at half-maximal effect. In general terms: qHTS replaces the single test concentration by a dilution series.
Test [2] is described as follows: qHTS assay for identifying genotoxic compounds that show differential cytotoxicity against isogenic chicken DT40 cell lines with known DNA damage response pathways - wild type cell line (AID 743012). Also: nearly all actives have a fitted effect of over 60% in size. Also: potency is read from the fitted curve at half-maximal effect. In short, it runs like this: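 Parental DNA repair-proficient DT40 cells, 300 per well, were pre-incubated ~0.5 h at 37 C/5% CO2, pin-dosed with compounds in DMSO, then incubated 40 h. Viability was read as CellTiter-Glo luminescence after 30 min at room temperature.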

Test [3] in a line: qHTS assay for identifying genotoxic compounds that show differential cytotoxicity against isogenic chicken DT40 cell lines with known DNA damage response pathways - Rev3 mutant cell line (AID 743014). Also: nearly all actives have a fitted effect of over 55% in size. Also: potency is read from the fitted curve at half-maximal effect.
Test [4] can be described thus: qHTS assay for identifying genotoxic compounds that show differential cytotoxicity against isogenic chicken DT40 cell lines with known DNA damage response pathways - Rad54/Ku70 mutant cell line (AID 743015). Also: nearly all actives have a fitted effect of over 60% in size. Also: potency is read from the fitted curve at half-maximal effect.
Test [5] can be described thus: qHTS assay to identify small molecule antagonists of the androgen receptor (AR) signaling pathway - cell viability counter screen (AID 743033; also: nearly all actives have a fitted effect of over 45% in size; also: potency is read from the fitted curve at half-maximal effect).
Test [6] is described as follows: qHTS assay to identify small molecule antagonists of the androgen receptor (AR) signaling pathway using the MDA cell line - cell viability counter screen (AID 743041; also: nearly all actives have a fitted effect of over 45% in size; also: potency is read from the fitted curve at half-maximal effect). In a few lines: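 MDA-kb2 AR-luc cells (MMTV-luciferase, AR/GR responsive) treated with compounds plus R1881 agonist for 16 h at 37C. CellTiter-Fluor added at 15.5 h; fluorescence read after 30 min in the same wells.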

For test [7], the target named is Androgen receptor (Homo sapiens) (UniProt P10275). Kind of test: qHTS assay to identify small molecule antagonists of the androgen receptor (AR) signaling pathway (AID 743035; active = well fitted inhibition curve with a large enough effect in the signal ratio in the repeat runs, not every such curve was filed as active; the % refers to the signal ratio). In short, it runs like this: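 HEK293 cells stably carrying a UAS-driven beta-lactamase reporter (AR-UAS-bla GripTite) were plated for 4 h at 37C, then given compound and the agonist R1881 and incubated 16 h. Reporter activity was read by LiveBLAzer B/G FRET fluorescence after 2 h at room temperature.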

For test [8] the target is unchanged. Kind of test: qHTS assay to identify small molecule agonists of the androgen receptor (AR) signaling pathway (AID 743036; active = well fitted activation curve with a large enough effect in the signal ratio in the repeat runs, with a control signal flat, not every such curve was filed as active; the % refers to the signal ratio). In short, it runs like this: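 Reporter line: GeneBLAzer AR-UAS-bla-GripTite (HEK293). Steps: plate cells, 4 h rest, add compounds, 16 h at 37C, add LiveBLAzer B/G substrate, 2 h at RT, read fluorescence.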
The target is the same in test [9]. Kind of test: qHTS assay to identify small molecule agonists of the androgen receptor (AR) signaling pathway using the MDA cell line (AID 743040; also: nearly all actives have a fitted effect of over 20% in size). In short, it runs like this:
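MDA-kb2 breast carcinoma cells carrying MMTV-luciferase (responsive to AR and GR), plated 5 h then treated 16 h with compounds at 37C, 0% CO2. Read-out was ONE-Glo luminescence after 30 min at room temperature.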

Test [10] shares this target. Briefly: qHTS assay to identify small molecule antagonists of the androgen receptor (AR) signaling pathway using the MDA cell line (AID 743042; also: potency is read from the fitted curve at half-maximal effect; nearly all actives have a fitted effect of over 55% in size). In short, it runs like this:
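MDA-kb2 breast carcinoma cells carrying MMTV-luciferase (AR/GR responsive) were co-treated with compounds and the agonist R1881 for 16 h at 37C. Inhibition read as ONE-Glo luminescence; CellTiter-Fluor fluorescence measured in parallel for cytotoxicity.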

Sequence of Androgen receptor (Homo sapiens) (P10275 whole entry, looked up): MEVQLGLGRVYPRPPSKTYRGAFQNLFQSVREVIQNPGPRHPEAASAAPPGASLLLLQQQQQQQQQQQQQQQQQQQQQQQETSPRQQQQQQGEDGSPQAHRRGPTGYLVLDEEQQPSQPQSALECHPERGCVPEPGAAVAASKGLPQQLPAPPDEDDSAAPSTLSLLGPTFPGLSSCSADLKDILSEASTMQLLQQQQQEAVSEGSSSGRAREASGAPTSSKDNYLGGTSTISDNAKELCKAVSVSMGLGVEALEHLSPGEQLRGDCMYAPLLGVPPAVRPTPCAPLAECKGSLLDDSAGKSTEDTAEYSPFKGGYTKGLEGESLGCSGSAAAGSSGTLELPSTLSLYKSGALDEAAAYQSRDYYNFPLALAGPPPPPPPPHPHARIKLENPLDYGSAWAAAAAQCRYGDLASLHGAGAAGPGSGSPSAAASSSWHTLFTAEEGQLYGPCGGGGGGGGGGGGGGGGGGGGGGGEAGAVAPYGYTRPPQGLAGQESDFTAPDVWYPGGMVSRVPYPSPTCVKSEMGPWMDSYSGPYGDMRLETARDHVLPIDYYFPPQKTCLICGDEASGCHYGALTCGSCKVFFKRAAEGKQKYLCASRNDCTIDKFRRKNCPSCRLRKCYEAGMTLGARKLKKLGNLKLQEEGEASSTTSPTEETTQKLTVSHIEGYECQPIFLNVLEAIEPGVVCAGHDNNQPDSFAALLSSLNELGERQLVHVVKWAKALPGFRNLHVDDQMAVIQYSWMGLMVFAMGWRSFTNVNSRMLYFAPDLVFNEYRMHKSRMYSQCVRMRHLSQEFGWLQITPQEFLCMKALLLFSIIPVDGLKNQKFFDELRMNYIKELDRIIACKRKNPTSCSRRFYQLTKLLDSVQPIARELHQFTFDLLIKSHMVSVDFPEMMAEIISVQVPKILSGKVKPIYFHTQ

As to `NCCCCCCNCCCCCCN`, the Potency result in test [1], in test [5] and in test [6] was “inactive” each time. The Potency in test [2] is 7.57 µM (active); in [3], 6.75 µM (active); in test [4], 5.36 µM (active).
As for `O=Nc1ccc(NO)cc1`, the Potency entry in [1], in test [2], in test [3], in test [4], in [5] and in test [6] was “inactive” each time.
Regarding `CCCCCCCCCCCCCCNCCO`, the Potency entry in test [1], in test [5] and in test [6] was “inactive” in each case. The values for the Potency in test [2], in test [3] and in test [4] were 11.9 µM (active), 21.1 µM (active) and 11.9 µM (active), respectively.
Regarding `CNC(=O)c1cc(Oc2ccc(NC(=O)Nc3ccc(Cl)c(C(F)(F)F)c3)cc2)ccn1`, the Potency in test [1] is 19 µM (active); in [2], 4.73 µM (active); in test [3], 5.31 µM (active); in test [4], 5.31 µM (active); in test [5], 16.9 µM (active); in test [6], 16.8 µM (active).
Take `C(=C/c1ccccc1)/c1ccccc1`: the Potency entry in [1], in test [2], in [3], in test [4], in [5] and in test [6] was “inactive” in each case.
For the compound `O=C1c2c(O)ccc([N+](=O)[O-])c2C(=O)c2c([N+](=O)[O-])ccc(O)c21`, the Potency in test [1] is 8.63 µM (active); in test [2] it was 13.6 µM (active); in test [3] it was 6.8 µM (active); in test [4], 5.4 µM (active); in test [5], 6.85 µM (active); in test [6] it was 21.5 µM (active).
Take `O=C(O)CC(=O)O`: the Potency result in test [1], in test [2], in test [3], in test [4], in [5] and in test [6] was “inactive” in each case.
Take `[O]=[Zr]`: the Potency entry in test [1], in [2], in test [3], in test [4], in test [5] and in test [6] was “inactive” throughout.
Turning to `CNC(=S)NN`, the Potency result in test [1] was “inactive”. The Potency in [2] was 7.7 µM (active); in test [3], 7.7 µM (active); in test [4], 7.7 µM (active); in test [5], 3.89 µM (active); in test [6] it was 48.6 µM (active).
Consider `CCCCOC(=O)C(C)CC` (centres undefined), for which the Potency result in test [1] and in [6] was “inactive” throughout. Besides, the Potency is 12.2 µM (active) in [2], 13.7 µM (active) in test [3], 13.7 µM (active) in [4] and 43.6 µM (active) in test [5].
As to `CCCCNc1c(C(=O)OCC)c(C)nc2c1cnn2CC`, the Potency result in test [1], in test [5] and in [6] was “inactive” each time. The Potency in test [2] was 21.1 µM (active); in [3], 23.7 µM (active); in test [4], 26.6 µM (active).
On to `CC(=O)Nc1ccc(O)cc1`, for which the Potency entry in test [1], in [2], in test [3], in test [4], in test [5] and in test [6] was “inactive” throughout.
`Cc1occc1SSc1ccoc1C`: the Potency entry in test [1], in test [5] and in [6] was “inactive” throughout. For the same compound, the Potency was 19.3 µM (active) in test [2], 19.3 µM (active) in test [3] and 15.4 µM (active) in test [4].
Take `Clc1ccc(C(c2ccccc2Cl)C(Cl)Cl)cc1` (centres undefined): the Potency entry in [1], in test [5] and in test [6] was “inactive” in each case. In addition, the Potency in test [2] is 23.7 µM (active); in test [3] it was 29.8 µM (active) and 48.6 µM (active); in test [4], 26.6 µM (active) and 43.3 µM (active).
For the compound `CCC(=O)OCCc1ccccc1`, the Potency entry in test [1] and in [6] was “inactive” throughout. The results for the Potency in [2], in test [3] and in [4] were 18.5 µM (active), 23.3 µM (active) and 41.4 µM (active), respectively.
Regarding `CN(C)CCCN1c2ccccc2CCc2ccccc21`, the Potency result in [1] and in test [6] was “inactive” each time. The Potency was 13.3 µM (active) and 8.63 µM (active) in test [2]; 23.7 µM (active) and 9.69 µM (active) in test [3]; 29.8 µM (active) and 9.69 µM (active) in test [4].
Take `COc1ccccc1OCCNCC(O)COc1cccc2[nH]c3ccccc3c12` (centres undefined): the Potency entry in [1], in [7] and in test [9] was “inactive” in each case. In addition, the Potency in test [2] was 26.6 µM (active); in test [3], 29.8 µM (active); in test [4], 29.8 µM (active). In test [8], the call was inactive.
With `CCCCCCC(C)Nc1ccc(Nc2ccccc2)cc1` (centres undefined), the Potency in test [1] was 49 µM (active); in [2], 17.2 µM (active); in test [3], 15.4 µM (active); in [4], 17.2 µM (active). The Potency result in [6] was “inactive”.
Regarding `C=CCCCCCCC=C`, the Potency result in test [1], in [2], in test [4] and in test [6] was “inactive” in each case.
Turning to `C[C@@]12C(=O)OC(=O)[C@]1(C)C1CCC2O1`, the Potency is 1.29 µM (active) in test [1] and 3.35 µM (active) in test [6]. The Potency result in test [2], in [3] and in test [4] was “inactive” in each case.
Regarding `CCCCCCCC/C=C/CCCOC(C)=O`, the Potency entry in test [1], in test [2], in test [4], in test [5] and in test [6] was “inactive” each time.
For the compound `CCCCCCCC/C=C\CCCCCCCC(=O)N(C)CC(=O)O`, the Potency in [1] is 49 µM (active); in test [2], 21.7 µM (active); in [4] it was 27.3 µM (active).
Consider `Nc1ncnc2c1ncn2[C@@H]1O[C@H](COP(=O)(O)O)[C@@H](O)[C@H]1O`, for which the Potency result in test [1], in test [2], in test [4], in [5] and in [6] was “inactive” each time.
As to `CCCC(CC)CCCCCCCN` (centres undefined), the Potency entry in [1], in test [2], in test [4], in test [5] and in test [6] was “inactive” in each case.
Consider `COc1cc(C=C2CCC/C(=C\c3ccc(O)c(OC)c3)C2=O)ccc1O`, for which the Potency in test [1] was 23.9 µM (active); in test [2] it was 8.41 µM (active); in [3] it was 11.9 µM (active); in test [4] it was 9.44 µM (active); in [10] it was 21.1 µM (active). For the same compound, the Potency entry in test [9] was “inactive”.
`CCCCOc1ccc(C(=O)CCN2CCCCC2)cc1`: the Potency entry in test [1] was “inactive”. The Potency in test [2] is 0.717 µM (active); in [3] it was 1.27 µM (active); in test [4], 1.01 µM (active); in [6], 10.6 µM (active).
